# From PubChem BioAssay (NCATS)
# Records with an inconclusive call do not appear. Some of the results follow. Activity calls are given as the source filed them. Unless noted, the call rests on the fitted dose curve; in most records, active means well fitted curve in the direction sought with a large enough effect; inconclusive means small, poorly fitted or top-dose-only effect, or another doubt; inactive means no such curve, though single readings can be large; an effect the other way counts as inactive or inconclusive.
# How the values were obtained:
# [1] = target: Cytochrome P450 2C9 (Homo sapiens) (UniProt P11712); assay: qHTS Assay for Inhibitors and Substrates of Cytochrome P450 2C9 (AID 883); further: nearly all actives have a fitted effect of over 60% in size; further: potency means the concentration at half of the fitted maximal effect; on activity change, negative = inhibition: on the % scale 0 is the no-effect control and ±100 the full control effect
# Sequence of Cytochrome P450 2C9 (Homo sapiens) (P11712 whole entry, looked up): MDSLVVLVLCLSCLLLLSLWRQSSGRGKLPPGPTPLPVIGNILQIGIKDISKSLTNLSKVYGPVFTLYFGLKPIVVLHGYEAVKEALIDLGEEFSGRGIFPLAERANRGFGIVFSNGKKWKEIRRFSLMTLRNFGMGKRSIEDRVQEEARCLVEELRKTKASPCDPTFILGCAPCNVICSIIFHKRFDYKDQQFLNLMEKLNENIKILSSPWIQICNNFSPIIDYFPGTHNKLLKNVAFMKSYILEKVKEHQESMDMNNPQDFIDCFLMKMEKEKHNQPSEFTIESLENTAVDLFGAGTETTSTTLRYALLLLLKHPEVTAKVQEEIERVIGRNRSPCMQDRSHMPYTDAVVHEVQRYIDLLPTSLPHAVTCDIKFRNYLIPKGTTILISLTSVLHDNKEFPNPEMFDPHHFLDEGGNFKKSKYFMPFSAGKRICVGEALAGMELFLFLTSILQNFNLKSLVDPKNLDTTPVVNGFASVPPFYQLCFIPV
# In short: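 A luminogenic readout tracked human CYP2C9 (10nM) converting deoxyluciferin (100uM, at KM) in 25mM KPO4 during 60 min at 37C with regenerated NADPH. Values normalized to 57uM sulphaphenazole as complete inhibition.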
# [2] = target: Cytochrome P450 2C19 (Homo sapiens) (UniProt P33261); assay: qHTS Assay for Inhibitors and Substrates of Cytochrome P450 2C19 (AID 899); further: nearly all actives have a fitted effect of over 60% in size; further: potency means the concentration at half of the fitted maximal effect; on activity, negative = inhibition: on the % scale 0 is the no-effect control and ±100 the full control effect
# Sequence of Cytochrome P450 2C19 (Homo sapiens) (P33261 whole entry, looked up): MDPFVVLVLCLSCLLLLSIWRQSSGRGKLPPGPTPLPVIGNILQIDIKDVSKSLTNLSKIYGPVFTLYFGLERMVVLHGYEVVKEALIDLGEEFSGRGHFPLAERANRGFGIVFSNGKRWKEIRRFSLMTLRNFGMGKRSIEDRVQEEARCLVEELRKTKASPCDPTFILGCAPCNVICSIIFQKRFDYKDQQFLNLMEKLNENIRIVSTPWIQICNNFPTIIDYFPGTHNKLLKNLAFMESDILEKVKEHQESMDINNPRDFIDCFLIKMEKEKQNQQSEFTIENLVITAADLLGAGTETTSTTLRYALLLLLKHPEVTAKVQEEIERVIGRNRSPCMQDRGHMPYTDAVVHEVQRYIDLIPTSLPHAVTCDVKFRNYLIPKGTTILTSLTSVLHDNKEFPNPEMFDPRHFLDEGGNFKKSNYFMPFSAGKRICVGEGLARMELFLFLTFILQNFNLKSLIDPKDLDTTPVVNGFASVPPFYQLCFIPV
# In short: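 NADPH-dependent conversion of Luciferin-H EGE (10uM, at KM) by 5nM enzyme in 50mM KPO4, 60 min at 37C following 10 min compound preincubation. Stopped with luciferin detection buffer; luminescence read after 20 min.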
# [3] = qHTS Assay for Identifying Gametocytocidal Compounds (AID 743244);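 further: on the % scale 0 is the no-effect control and ±100 the full control effect; actives lower the fluorescent signal which means gametocytes are killed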; conditions: P. falciparum 3D7 stage III-V gametocytes, alamarBlue, 72 h; max response: stronger effect = lower value
# In short: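 Stage III-V P. falciparum 3D7 gametocytes, 20,000 per well, were exposed to compounds for 72 h at 37C, 5% CO2. AlamarBlue was then added for 24 h and viability was read as fluorescence at Ex 525/Em 598 nm.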
# [4] = target: Flap endonuclease 1 (Homo sapiens) (UniProt P39748); assay: qHTS Assay for the Inhibitors of FEN1: Confirmatory Assay for Cherry-picked Compounds (AID 720498); conditions: FEN1 flap cleavage, TAMRA/BHQ2 fluorogenic DNA substrate; further: potency means the concentration at half of the fitted maximal effect; nearly all actives have a fitted effect of over 60% in size
# Sequence of Flap endonuclease 1 (Homo sapiens) (P39748 whole entry, looked up): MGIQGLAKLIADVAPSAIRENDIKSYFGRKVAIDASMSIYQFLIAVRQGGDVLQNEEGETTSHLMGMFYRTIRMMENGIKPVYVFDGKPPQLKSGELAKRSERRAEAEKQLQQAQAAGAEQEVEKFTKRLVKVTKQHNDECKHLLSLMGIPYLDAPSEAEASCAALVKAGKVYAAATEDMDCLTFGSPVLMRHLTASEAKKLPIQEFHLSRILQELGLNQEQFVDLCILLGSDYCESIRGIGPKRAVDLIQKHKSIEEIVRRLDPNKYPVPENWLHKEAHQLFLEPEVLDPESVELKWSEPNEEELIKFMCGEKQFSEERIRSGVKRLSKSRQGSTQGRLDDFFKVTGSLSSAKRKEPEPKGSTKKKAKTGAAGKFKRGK
# In short: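 Human FEN1 (10 nM reagent) was preincubated with compounds for 15 min at room temperature, then 50 nM final double-flap DNA substrate (5'-TAMRA flap, BHQ-2 quencher strand) was added. Fluorescence (ex 525/em 598 nm) was read at 0 and 15 min.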
# [5] = target: DNA polymerase eta (Homo sapiens) (UniProt Q9Y253); assay: qHTS for Inhibitors of Polymerase Eta: Confirmatory Assay for Cherry-picked Compounds (AID 720502); conditions: Pol eta primer extension, TAMRA/BHQ fluorescence, 10 min; further: potency means the concentration at half of the fitted maximal effect
# Sequence of DNA polymerase eta (Homo sapiens) (Q9Y253 whole entry, looked up): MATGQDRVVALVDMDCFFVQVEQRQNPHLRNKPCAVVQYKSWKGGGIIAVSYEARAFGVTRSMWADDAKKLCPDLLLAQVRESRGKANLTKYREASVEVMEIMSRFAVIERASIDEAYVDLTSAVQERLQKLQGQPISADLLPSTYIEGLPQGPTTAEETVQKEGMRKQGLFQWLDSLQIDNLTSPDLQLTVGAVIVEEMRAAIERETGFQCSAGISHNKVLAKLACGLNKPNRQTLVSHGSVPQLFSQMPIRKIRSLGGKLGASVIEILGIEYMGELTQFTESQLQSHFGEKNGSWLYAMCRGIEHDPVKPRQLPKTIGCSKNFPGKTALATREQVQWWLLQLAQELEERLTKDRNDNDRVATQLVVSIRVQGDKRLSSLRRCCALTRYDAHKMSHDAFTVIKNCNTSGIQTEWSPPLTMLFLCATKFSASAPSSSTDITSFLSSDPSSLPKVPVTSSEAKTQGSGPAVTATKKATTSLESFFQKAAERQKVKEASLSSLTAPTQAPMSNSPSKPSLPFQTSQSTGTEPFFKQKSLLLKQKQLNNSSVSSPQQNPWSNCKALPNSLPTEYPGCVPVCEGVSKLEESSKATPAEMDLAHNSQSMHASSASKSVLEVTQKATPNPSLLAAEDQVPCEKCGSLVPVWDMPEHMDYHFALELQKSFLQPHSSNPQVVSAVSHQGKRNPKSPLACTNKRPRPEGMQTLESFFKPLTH
# In short: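 Human Pol eta at 10 nM was preincubated with compound for 15 min at room temperature. Reaction was started with TAMRA/BHQ-2-labelled primer-template substrate (50 nM final), with fluorescence read at 0 and 10 min (ex 525, em 598 nm).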
# [6] = qHTS profiling for inhibitors of Plasmodium falciparum (3D7) proliferation (AID 743322);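 further: infected erythrocytes exposed to compound for 72 h before lysis; 100% = DMSO vehicle wells and 0% = 0.29 µM artemisinin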; conditions: P. falciparum 3D7 proliferation; at 28.7 µM (top of the series) unless noted
# In short: (§1)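 Parasite DNA was quantified by SYBR Green I fluorescence (ex 485, em 535 nm) after overnight lysis in saponin/Triton buffer at room temperature. Cultures at 0.3% parasitemia and 2.5% hematocrit were first exposed to compound for 72 h at 37 C; signals were normalised to artemisinin (0.29 uM) and vehicle wells.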
# [7] = qHTS profiling for inhibitors of Plasmodium falciparum (DD2) proliferation (AID 743323; call rule not given here); conditions: lower = more inhibition; at 28.7 µM (top of the series) unless noted
# In short: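 Parasite proliferation measured via DNA-dye fluorescence, as uninfected erythrocytes lack DNA. Cultures at 0.3% parasitemia and 2.5% hematocrit incubated 72 h with compound; signal scaled between vehicle and 0.29 uM artemisinin wells.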
# [8] = qHTS profiling for inhibitors of Plasmodium falciparum (HB3) proliferation (AID 743324); conditions: Plasmodium falciparum HB3 blood-stage proliferation; at 28.7 µM (top of the series) unless noted;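 further: 100% = DMSO vehicle wells and 0% = artemisinin-treated control wells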
# In short: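 SYBR Green fluorescence (485 ex/535 em) of lysed cultures, incubated overnight at room temperature in the dark, quantifies parasite DNA. Infected erythrocytes at 0.3% parasitemia and 2.5% hematocrit were exposed 72 h; values normalized to DMSO and 0.29 uM artemisinin controls.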
# [9] = target: Cytochrome P450 3A4 (Homo sapiens) (UniProt P08684); assay: qHTS Assay for Inhibitors and Substrates of Cytochrome P450 3A4 (AID 884); further: nearly all actives have a fitted effect of over 50% in size; further: potency means the concentration at half of the fitted maximal effect; on activity change, negative = inhibition: on the % scale 0 is the no-effect control and ±100 the full control effect
# Sequence of Cytochrome P450 3A4 (Homo sapiens) (P08684 whole entry, looked up): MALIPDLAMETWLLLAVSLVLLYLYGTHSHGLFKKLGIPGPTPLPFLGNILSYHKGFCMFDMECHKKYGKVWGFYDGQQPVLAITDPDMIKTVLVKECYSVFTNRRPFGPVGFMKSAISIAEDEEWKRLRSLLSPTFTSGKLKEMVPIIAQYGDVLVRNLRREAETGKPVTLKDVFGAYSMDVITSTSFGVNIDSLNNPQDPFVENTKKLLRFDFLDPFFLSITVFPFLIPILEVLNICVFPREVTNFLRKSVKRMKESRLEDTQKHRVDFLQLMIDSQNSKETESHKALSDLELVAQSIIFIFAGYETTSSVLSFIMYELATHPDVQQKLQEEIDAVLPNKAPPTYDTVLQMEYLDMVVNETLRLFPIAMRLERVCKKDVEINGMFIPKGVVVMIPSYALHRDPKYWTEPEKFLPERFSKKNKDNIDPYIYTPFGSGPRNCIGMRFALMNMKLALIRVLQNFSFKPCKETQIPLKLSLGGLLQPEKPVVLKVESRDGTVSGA
# In short: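 Luminescent readout of luciferin produced by CYP3A4 (20 nM) dealkylation of Luciferin-PPXE, 25 uM (its KM). NADPH-driven reaction ran 60 min at RT after 10 min compound preincubation; data scaled to 57 uM ketoconazole as 100% inhibition.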
# [10] = target: Cytochrome P450 2D6 (Homo sapiens) (UniProt P10635); assay: qHTS Assay for Inhibitors and Substrates of Cytochrome P450 2D6 (AID 891); further: nearly all actives have a fitted effect of over 60% in size; further: potency means the concentration at half of the fitted maximal effect;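 on activity change, negative = inhibition: luciferin methyl ether substrate demethylated by CYP2D6 with NADPH regeneration; on the % scale 0 is the no-effect control and ±100 the full control effect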
# Sequence of Cytochrome P450 2D6 (Homo sapiens) (P10635 whole entry, looked up): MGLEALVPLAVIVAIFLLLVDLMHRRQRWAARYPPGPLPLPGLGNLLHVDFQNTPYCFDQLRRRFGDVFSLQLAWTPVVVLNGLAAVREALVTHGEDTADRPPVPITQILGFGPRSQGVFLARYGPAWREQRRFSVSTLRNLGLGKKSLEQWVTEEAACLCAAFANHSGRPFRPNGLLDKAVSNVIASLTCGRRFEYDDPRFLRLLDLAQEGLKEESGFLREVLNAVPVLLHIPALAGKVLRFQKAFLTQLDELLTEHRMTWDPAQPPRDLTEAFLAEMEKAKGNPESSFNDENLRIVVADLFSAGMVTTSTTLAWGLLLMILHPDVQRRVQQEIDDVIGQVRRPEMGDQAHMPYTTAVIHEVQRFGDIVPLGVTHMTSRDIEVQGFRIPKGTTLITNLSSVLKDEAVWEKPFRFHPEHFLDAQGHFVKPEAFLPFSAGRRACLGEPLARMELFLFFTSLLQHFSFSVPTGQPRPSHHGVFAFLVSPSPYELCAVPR
# In short: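 Luminescent read-out of luciferin formed by 5 nM human CYP2D6 demethylating 30 uM Luciferin-ME EGE (Km level) over 60 min at room temperature after NADPH regeneration addition. Data normalized to full inhibition by 1.43 uM quinidine.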
# [11] = qHTS profiling of the MIPE4 collection as inhibitors of Plasmodium falciparum (3D7) proliferation (AID 743344; call rule not given here;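 further: scaled between DMSO vehicle wells and 0.29 µM artemisinin as full inhibition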); conditions: P. falciparum 3D7 in erythrocytes, SYBR Green DNA fluorescence, 72 h; at 5.51 µM (top of the series) unless noted
# In short: as §1
# [12] = qHTS profiling of the MIPE4 collection as inhibitors of Plasmodium falciparum (DD2) proliferation (AID 743345; call rule not given here); conditions: P. falciparum Dd2 in erythrocytes, SYBR Green DNA, 72 h; at 5.51 µM (top of the series) unless noted
# In short: as §1
# [13] = qHTS profiling of the MIPE4 collection as inhibitors of Plasmodium falciparum (DD2) proliferation (Rep 2) (AID 743346; call rule not given here); conditions: P. falciparum Dd2 in erythrocytes, SYBR Green DNA, 72 h; at 5.51 µM (top of the series) unless noted
# In short: as §1
# [14] = qHTS profiling of the MIPE4 collection as inhibitors of Plasmodium falciparum (HB3) proliferation (AID 743347; call rule not given here;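 further: plate controls were DMSO vehicle wells for no effect and artemisinin wells for full effect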); conditions: P. falciparum HB3 in erythrocytes, SYBR Green DNA, 72 h; at 5.51 µM (top of the series) unless noted
# In short: as §1
# [15] = target: Cytochrome P450 3A4 (Homo sapiens) (UniProt P08684); assay: qHTS Assay for Activators of Cytochrome P450 3A4 (AID 885); further: nearly all actives have a fitted effect of over 65% in size; further: potency means the concentration at half of the fitted maximal effect
# In short: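 Using 20nM recombinant human CYP3A4 in potassium phosphate (200mM), substrate Luciferin-PPXE at 25uM, luminescent luciferin detection followed a 60-min RT NADPH reaction; data scaled to 57 uM ketoconazole.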
# [16] = target: Alpha-galactosidase (Coffea arabica) (UniProt Q42656); assay: Counterscreen for Glucocerebrosidase Inhibitors: qHTS Assay for Coffee Bean alpha-Galactosidase at pH 4.5 (AID 957);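 further: plate controls were enzyme alone for no effect and no enzyme for full effect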
# Sequence of Alpha-galactosidase (Coffea arabica) (Q42656 whole entry, looked up): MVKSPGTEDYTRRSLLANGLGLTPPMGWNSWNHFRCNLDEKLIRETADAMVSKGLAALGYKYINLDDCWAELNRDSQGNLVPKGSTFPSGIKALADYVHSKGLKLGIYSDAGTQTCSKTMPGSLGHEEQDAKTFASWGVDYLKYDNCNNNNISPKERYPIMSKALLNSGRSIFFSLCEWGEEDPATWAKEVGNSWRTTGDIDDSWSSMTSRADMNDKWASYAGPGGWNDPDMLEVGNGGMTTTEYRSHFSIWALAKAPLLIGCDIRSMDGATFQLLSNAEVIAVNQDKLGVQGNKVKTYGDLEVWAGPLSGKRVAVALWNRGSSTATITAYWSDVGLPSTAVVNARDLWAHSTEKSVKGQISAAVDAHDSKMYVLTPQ
# In short: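 Quantitative HTS of compounds (0.7 nM to 77 uM) against coffee bean alpha-galactosidase at pH 4.5, measuring 4-methylumbelliferone fluorescence released from 80 uM substrate.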
# [17] = target: Alpha-galactosidase (Coffea arabica) (UniProt Q42656); assay: Counterscreen for Glucocerebrosidase Inhibitors: qHTS Assay for Coffee Bean alpha-Galactosidase at pH 5.9 (AID 998);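 further: plate controls were uninhibited enzyme for no effect and no-enzyme basal signal for full effect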
# In short: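 In 50 mM citric acid pH 5.9 with 0.005% Tween-20, coffee bean enzyme hydrolyses 80 uM 4-MU alpha-D-galactopyranoside over 20 min at RT. Activity is normalized to controls; AC50 comes from Hill-modelled concentration-response data.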
# [18] = Confirmation and Secondary Assay for Modulators of Hemoglobin Beta Chain Splicing at IVS2 654 locus (AID 910);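 further: per-well total GFP intensity by laser scanning cytometry after 2-day treatment; % of control where 0% means no effect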
# In short: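 HeLa cells stably carrying EGFP interrupted by mutant beta-globin IVS2-654 intron (CMV-driven) were treated with compound for 2 days at 37C; corrected splicing was scored as total peak GFP intensity per well (488 nm excitation, 500-520 nm emission).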
# [19] = Confirmation and Secondary Assay for Modulators of Hemoglobin Beta Chain Splicing at IVS2 705 locus (AID 930);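 further: HeLa cells stably expressing the EGFP-705 splicing reporter; GFP fluorescence per well restored by corrected splicing of the IVS2-705 intron in EGFP; % of control where 0% means no effect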
# In short: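 Per-well GFP, captured at 1 x 8 µm resolution with 488 nm excitation, served as the read-out for HeLa EGFP-705 cells incubated 2 days with test compound versus DMSO.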
smiles,measurement,setting,value
O=C1C=CC(=O)c2c1ccc1c2ccc2ccccc21,Potency,[1],1.26 µM (active)
same,Potency,[2],1.58 µM (active)
CN(C)C(=O)CCSC(SCCC(=O)O)c1cccc(/C=C/c2ccc3ccc(Cl)cc3n2)c1 (stereo not given),max response,[3],41.4% (inactive)
COc1cccc(N2C(=O)NC(=O)/C(=C\c3ccc([N+](=O)[O-])s3)C2=O)c1,Potency,[4],8.49 µM (active)
same,Potency,[5],37.9 µM (active)
CSc1cccc(NC(=O)CC[C@H]2O[C@@H]3O[C@]4(C)CC[C@H]5[C@H](C)CC[C@@H]([C@@H]2C)[C@@]35OO4)c1,remaining parasite growth % (stronger effect = lower value),[6],-0.517%
same,"activity, percent of control",[7],0.0476%
same,"remaining proliferation (% of control), lower = more inhibition",[8],0.997%
CN1CCc2nc(CO)c(CO)cc2C1,"activity change, negative = inhibition",[1],21.8% [at 11.4 µM] (inactive)
same,"activity change, negative = inhibition",[9],-11.6% [at 11.4 µM] (inactive)
same,"activity change, negative = inhibition",[10],-13.1% [at 11.4 µM] (inactive)
same,"activity, negative = inhibition",[2],81.3% [at 11.4 µM] (inactive)
CC(=O)c1c(O)c(C)c(O)c2c1OC1=CC(=O)[C@H](C(C)=O)C(=O)[C@]12C,Potency,[1],0.0126 µM (active)
COC(=O)C1(O)CC2OC1(C)n1c3ccccc3c3c4c(c5c6ccccc6n2c5c31)C(=O)NC4 (stereo not given),"parasite growth, % of DMSO control",[11],4.95%
same,"parasite growth remaining, % of DMSO control (lower = more inhibition)",[12],7.86%
same,"parasite growth, % of control (lower = inhibition)",[13],21.3%
same,"growth, % of control",[14],4.75%
O=[N+]([O-])c1ccc(S(=O)(=O)Cc2ccccc2)c([N+](=O)[O-])c1,Potency,[1],3.16 µM (active)
same,Potency,[9],0.316 µM (active)
same,"activity change, positive = activation",[15],-105% [at 11.4 µM] (inactive)
same,Potency,[2],2 µM (active)
C[C@@]12CC[C@@H]3c4ccc(O)cc4CC[C@H]3[C@H]1CC[C@H]2O,Potency,[1],inactive
C[C@H]1[C@@H](CCC(=O)Nc2ccc(F)cc2)O[C@@H]2O[C@]3(C)CC[C@@H]4[C@H](C)CC[C@@H]1[C@@]24OO3,remaining parasite growth % (stronger effect = lower value),[6],-0.086%
same,"activity, percent of control",[7],0.199%
same,"remaining proliferation (% of control), lower = more inhibition",[8],0.121%
C[C@H](Br)C(=O)c1ccc2cc(Br)c3ccccc3c2c1,"activity change, negative = inhibition",[1],58.8% [at 11.4 µM] (inactive)
CCCCN(CCCC)CCC(OC(=O)O[C@@H]1CCC[C@]2(C1)OOC1(O2)C2CC3CC(C2)CC1C3)c1cc2c(Cl)cc(Cl)cc2c2cc(C(F)(F)F)ccc12 (stereo not given in full),remaining parasite growth % (stronger effect = lower value),[6],-0.394%
same,"activity, percent of control",[7],0.0994%
same,"remaining proliferation (% of control), lower = more inhibition",[8],0.359%
CC(C)C[C@H](NC(=O)N1CCCCCC1)C(=O)N[C@H](Cc1cn(C)c2ccccc12)C(=O)N[C@H](Cc1ccccn1)C(=O)O,Potency,[1],6.31 µM (active)
O=c1c2ccccc2c2ccccc2c(=O)n1-c1cc2c3ccccc3ccc2c2ccccc12,Potency,[2],0.158 µM (active)
CCCCCCCCCC[Si](C)(C)CCC(=O)N[C@@H](Cc1ccc(C)cc1)c1ccccc1,outcome,[16],inactive
same,outcome,[17],inactive
Nc1nc(N)c2nc(CNc3ccc(C(=O)N[C@H](CCC(=O)O)C(=O)O)cc3)cnc2n1,outcome,[16],inactive
same,outcome,[17],inactive
CCC(=O)OC1CCC2C3CCc4cc(O)ccc4C3CC[C@]12C (stereo not given in full),Potency,[15],inactive
O=C1c2ccccc2-c2cc([N+](=O)[O-])c([N+](=O)[O-])cc21,Potency,[9],0.501 µM (active)
same,"activity change, positive = activation",[15],-119% [at 11.4 µM] (inactive)
same,Potency,[10],3.16 µM (active)
same,Potency,[2],0.398 µM (active)
N#CC(C#N)=NNc1cccc(Cl)c1,Potency,[9],1.26 µM (active)
same,Potency,[15],inactive
CCCN1[C@H](C(=O)OC)C[C@@H]2CC[C@@H](O)C[C@@H]21,Potency,[15],inactive
CN(C)C1C(=O)C(C(N)=O)=C(O)[C@@]2(O)C(=O)C3=C(O)c4c(O)cccc4[C@](C)(O)C3C(O)C12 (stereo not given in full),Potency,[9],inactive
same,Potency,[18],inactive
C[C@@]12CC[C@@H]3[C@@H](CC[C@H]4C[C@@H](O)CC[C@]43C)[C@H]1CC[C@@H]2c1cc(C(F)(F)F)n[nH]1,"activity change, negative = inhibition",[9],103% [at 11.4 µM] (inactive)
same,Potency,[15],2.51 µM (active)
same,Potency,[2],2.51 µM (active)
CCCCCCCCCCCCCC(=O)OC1C(C)[C@@]2(O)C(C=C(CO)C[C@]3(O)C(=O)C(C)=C[C@H]23)[C@@H]2C(C)(C)[C@]12OC(C)=O (stereo not given in full),Potency,[9],inactive
same,Potency,[18],inactive
C=CCc1cc(OC)c2c(c1OC)OCO2,Potency,[9],7.94 µM (active)
same,Potency,[15],inactive
same,Potency,[18],inactive
same,outcome,[19],inactive
CC(=O)Oc1ccc(/C=C/c2cc(OC(C)=O)cc(OC(C)=O)c2)cc1,Potency,[9],10 µM (active)
same,Potency,[15],inactive
same,Potency,[18],inactive
same,outcome,[19],inactive
Oc1ccc2c(c1)OCO2,Potency,[15],inactive
C[C@@H]1Cc2ccccc2N1NC(=O)c1ccc(Cl)c(S(N)=O)c1 (stereo not given in full),Potency,[15],inactive
